# TGFb SMAD3 inh = inhibitors of TGF-b signaling; HepG2 CAGA-GFP TGF-b/SMAD3 reporter, GFP fluorescence, 18 h; TGF-beta stimulated, 500 pg/mL final; Potency, µM (doses to about 46.1 µM), inactives show at the highest dose activity, negative = inhibition, most hits filed as inhibitors; 410,000 compounds, 1.2% hits; AID 588855; also: potency is read from the fitted curve at half-maximal effect; % is scaled to controls: 0 for no effect and ±100 for the full control effect; nearly all actives have a fitted effect of over 65% in size
#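 Inhibition was scored as loss of TGF-beta-induced (500 pg/mL final, 18 hours, 37 degrees C) GFP in HEPG2 cells carrying a CAGA-GFP reporter, in DMEM with 1% FBS. Well GFP was summed per cell; Activity was normalised to unstimulated and stimulated DMSO wells, then concentration-response fitting.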
# IL1B secr inh = inhibitors of inflammasome signaling (IL-1 beta secretion). THP-1 LPS/ATP IL-1B secretion, AlphaLISA, 16 h; stronger effect = lower value. activity change, % at 57.5 µM. AID 743279. 360,000 compounds, 4.7% hits; in the data active = activity change below about -50%; inconclusive = mostly about -30% to -49%; also: % is scaled to controls: 0 for no effect and ±100 for the full control effect
#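 Secreted IL-1B measured by AlphaLISA bead assay after 16 h compound exposure of THP-1 cells; compounds (final up to 57.5 uM) added 1 h before LPS (250 ng/mL) and ATP (1.25 mM) stimulation; lower signal means less secretion.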
# HepG2 viability = counter-screen for TGF-b inhibitors: cytotoxicity in HepG2 cells. Potency, µM (series often up to 46.1 µM), for inactives: at the highest dose activity change, negative = cytotoxicity, most hits filed as cytotoxic. 410,000 compounds, 0.76% hits. HepG2 CAGA-GFP viability, ATP luminescence, 18 h. AID 588856; also: potency is read from the fitted curve at half-maximal effect
#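 CellTiter-Glo luminescence gave cytotoxicity after 18 hours at 37 degrees C. The cells were HepG2 CAGA-GFP in 1% FBS DMEM, stimulated with 500 pg/mL TGF-beta after compound addition. %Activity was normalised to no-cell wells (complete cell-killing) and DMSO (no toxicity), and curves were fitted and classified.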
# ASM inhibitor = inhibitors of human secretory acid sphingomyelinase. P17405. placental ASM, HMU-PC fluorogenic substrate, 60 min. 340,000 compounds, 0.006% hits. Potency, µM (highest dose often 57.5 µM), inactives show at the top dose activity change, negative = inhibition, most hits filed as inhibitors; also: potency is read from the fitted curve at half-maximal effect
# Target sequence (P17405 47-631 limits assumed): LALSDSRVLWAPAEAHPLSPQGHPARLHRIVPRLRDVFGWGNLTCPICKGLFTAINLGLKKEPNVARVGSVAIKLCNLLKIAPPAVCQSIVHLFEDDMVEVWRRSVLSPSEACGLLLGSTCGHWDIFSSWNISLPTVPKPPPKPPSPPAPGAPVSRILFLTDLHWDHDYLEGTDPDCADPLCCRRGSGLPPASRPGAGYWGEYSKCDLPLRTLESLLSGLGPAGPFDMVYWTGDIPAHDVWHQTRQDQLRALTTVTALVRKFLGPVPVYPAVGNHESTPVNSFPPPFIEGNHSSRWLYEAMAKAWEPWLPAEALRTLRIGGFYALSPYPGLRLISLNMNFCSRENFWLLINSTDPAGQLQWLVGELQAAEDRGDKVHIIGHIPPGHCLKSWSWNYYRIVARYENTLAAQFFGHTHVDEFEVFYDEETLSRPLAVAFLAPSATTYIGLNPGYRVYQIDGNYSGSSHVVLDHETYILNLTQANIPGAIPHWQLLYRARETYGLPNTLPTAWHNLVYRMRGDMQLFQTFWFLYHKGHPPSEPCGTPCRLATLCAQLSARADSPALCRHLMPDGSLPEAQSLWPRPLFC
#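 HMU-PC0 cleavage (9 uM final) by human placental ASM, 60 min at 37 °C following 10 min compound exposure at RT; stopped at pH 10, fluorescence Ex 386/Em 447 nm.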
# DT40 TDP1 no CPT = qHTS for Inhibitors of human tyrosyl-DNA phosphodiesterase 1 (TDP1): qHTS in cells in absence of CPT; DT40 Tdp1-/- hTDP1 cells, no CPT, ATP luminescence, 48 h; Potency, µM (series often up to 46.2 µM), inactives show at the highest dose activity change, negative = growth inhibition, usual class: inhibitors; 420,000 compounds, 15% hits; AID 686978, 2013; also: potency is read from the fitted curve at half-maximal effect; % is scaled to controls: 0 for no effect and ±100 for the full control effect; nearly all actives have a fitted effect of over 55% in size
#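 Readout: luminescence from CellTiter-Glo after 30 min in the dark at RT. Cells: DT40 Tdp1-/- with stable hTDP1, 400/well. Exposure: compounds alone, ≥48 hr, 37 °C.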
# DT40 TDP1 CPT = DT40-hTDP1 cell growth loss with CPT; chicken DT40 Tdp1-/-;hTDP1 cells + 20 nM CPT, ATP luminescence, 48 h; Potency, µM (titrated, usually from 46.2 µM), for the others: top-dose activity change, negative = growth inhibition, hits mostly inhibitors; 420,000 compounds, 12% hits; also: potency is read from the fitted curve at half-maximal effect; % is scaled to controls: 0 for no effect and ±100 for the full control effect; nearly all actives have a fitted effect of over 55% in size
#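 Chicken DT40 Tdp1-/- cells complemented with human TDP1, 400 cells/well, exposed to compounds plus 20 nM camptothecin for at least 48 h at 37 C; viability read as ATP content by CellTiter-Glo luminescence.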
# Active calls of the source: *; i = inactive; ? = inconclusive; nt = no result shown. The list is not random: actives were taken first. Their share in the collection is about 19%. Unless noted, calls follow the shape of the dose curve; as a rule, active = well fitted curve in the direction sought with a large enough effect; inconclusive = small, poorly fitted or top-dose-only effect, or another doubt; inactive = no such curve, though single readings can be large; an effect the other way counts as inactive or inconclusive.
SMILES,TGFb SMAD3 inh,IL1B secr inh,HepG2 viability,ASM inhibitor,DT40 TDP1 no CPT,DT40 TDP1 CPT
COc1ccc(-c2noc(CNS(=O)(=O)c3ccc(NC(C)=O)cc3)n2)cc1OC,-4.7%,?,5.2%,-0.4%,1.8%,0.2%
O=C(Nc1ccccc1-c1nc2ccccc2s1)c1ccc(F)cc1,26.6%,nt,-4.7%,nt,-10.6%,-0.8%
CC1CCN(S(=O)(=O)c2cn(CC(=O)N3CCN(c4cccc(C(F)(F)F)c4)CC3)cn2)CC1,?,0.4,-0.1%,-6.0%,?,14.6µM*
CCN(CC)C(=O)c1sc2c(c1C)c(=O)n(-c1ccc(C)c(C)c1)c(=O)n2CC(=O)Nc1ccc(OC)cc1OC,-0.8%,nt,-6.6%,nt,?,?
COc1ccc(CNC(=O)OC23CN(C(=O)OC(C)C)N(C(=O)OC(C)C)CC2(O)CN(S(=O)(=O)c2ccc(C)cc2)C3)cc1OC (configuration not stated),-28.8%,-5.8,-9.6%,nt,?,?
Cc1cnc(N2C(=O)c3ccc([N+](=O)[O-])cc3C2=O)s1,-3.2%,?,4.2%,4.5%,-0.6%,4.8%
CN1/C(=C\C(=O)C[n+]2ccc(C(=O)c3ccccc3)cc2)C(C)(C)c2ccccc21,-16.5%,-19.0,-11.3%,-8.8%,1.16µM*,0.82µM*
Cc1cccc(N2CCN(C(=O)Cn3c(=O)c4cccn4c4ccc(F)cc43)CC2)c1C,-13.5%,nt,-10.1%,nt,10.3µM*,20.6µM*
O=C(N/N=C/C(Br)=C/c1ccccc1)C1CC1,-3.3%,-75.7*,-15.7%,-0.5%,13µM*,8.2µM*
CCc1ccc(-n2c(=O)c3c(C)c(C(=O)N(C)C)sc3n(Cc3ccccc3F)c2=O)cc1,0.0%,nt,-12.7%,nt,-24.5%,-4.9%
O=C(C=NNc1ccccc1)c1ccccc1,-6.7%,7.2,-17.0%,-0.9%,-23.0%,-17.0%
CC(=O)Oc1cc2c(cc1Cl)C1(CC(c3ccccc3Cl)O2)CC(C)(C)NC(=S)N1 (configuration not stated),?,-23.5,-38.0%,-20.7%,2.59µM*,3.26µM*
O=C1C(=Cc2ccccc2Cl)CCc2ccccc21,?,?,-43.2%,nt,?,-73.8%
Cc1ccc[n+](CC(=O)/C=C2\N(C)c3ccccc3C2(C)C)c1,?,-2.6,-2.8%,-2.3%,1.64µM*,1.16µM*
Cc1cnn(C(=S)NCc2ccco2)c1,-15.2%,1.4,-27.8%,0.8%,?,18.4µM*
O=C(Nc1sc2c(c1C(=O)O)CCCCC2)c1ccco1,?,23.1,-35.6%,3.9%,?,?
CN(C)c1ccc(C(CNC(=O)c2ccccc2)N2CCc3ccccc32)cc1 (configuration not stated),-26.4%,nt,-36.2%,nt,14.6µM*,7.31µM*
CCC(CC)C(=O)N(C)c1c(C)nc2c(OCc3ccc(C(F)(F)F)cc3)cccn12,-16.3%,?,-17.7%,nt,18.4µM*,23.1µM*
Cc1cc2nc(-c3cccc(Cl)c3)c(CC3CCCCC3)n2c(C)c1Br,nt,36.5,nt,nt,?,-26.8%
O=C(NCc1ccccc1Cl)c1ccc2c(c1)SC1=NS(=O)(=O)CCN12,3.4%,?,8.7%,0.1%,?,?
Cc1ccc(NC(=O)CCC(=O)N/N=C/c2cc([N+](=O)[O-])ccc2O)cc1,-9.3%,65.2,2.6%,-0.6%,?,?
COc1ccc(C2CC(c3ccccc3)Oc3c(C)ccc(C)c32)cc1 (configuration not stated),3.1%,nt,-2.1%,nt,nt,nt
CCC(C)c1ccccc1NC(=O)COC(=O)c1ccc(N2CCCC2)c([N+](=O)[O-])c1 (configuration not stated),-20.6%,19.2,0.7%,-19.9%,?,20.6µM*
COc1ccc(CNC(=O)C[C@H]2C(=O)N(C3CCCCC3)C[C@@H]2Cc2ccccc2)cc1,24.7%,9.6,36.0%,1.2%,-25.0%,?
N=c1n(CCN2CCCCC2)c2ccccc2n1CC(=O)c1ccc(Cl)c(Cl)c1,?,nt,-186.7%,-15.3%,?,?
SMILES,TGFb SMAD3 inh,IL1B secr inh,HepG2 viability,ASM inhibitor,DT40 TDP1 no CPT,DT40 TDP1 CPT
O=[N+]([O-])c1ccc(C=NNC(=S)Nc2ccc(F)cc2)cc1,0.0%,-0.2,3.7%,-3.0%,2.91µM*,1.46µM*
CCCn1c(CCNc2nc(-c3ccc(Cl)c([N+](=O)[O-])c3)cs2)nc2cc(Cl)c(Cl)cc21,0.1%,34.2,5.2%,-2.7%,-5.4%,-11.3%
COc1ccc(/C=C/c2nnc(NC(=O)C(C)(C)C)s2)cc1,3.6%,-10.4,-10.5%,i,?,0.6%
CC1CCN(C(=O)CN2CCSc3ccccc32)CC1,4.2%,nt,2.1%,nt,-27.8%,-28.1%
CC(=O)c1ccccc1NS(=O)(=O)c1ccccc1Cl,-1.0%,29.2,12.1%,4.4%,-3.1%,7.5%
O=C(Nc1cccc(S(=O)(=O)N2CCCC2)c1)[C@@H]1O[C@H](CO)[C@@H](O)[C@H]1O,23.9%,-76.1*,-0.5%,nt,-0.5%,5.4%
CC(C)CNC(=O)COC(=O)c1n[nH]c2ccccc12,1.6%,15.1,7.4%,-1.9%,-1.8%,5.1%
O=C(NO)c1ccccc1,nt,nt,nt,nt,21.7µM*,24.3µM*
COc1ccccc1NC(=O)C(Cc1ccccc1)NS(=O)(=O)c1cccc2nsnc12 (configuration not stated),?,nt,-28.3%,nt,?,?
COCC(C)Nc1ncnc2c1cnn2-c1ccc(Cl)cc1 (configuration not stated),1.3%,-56.8*,-28.4%,-0.2%,?,?
CCOc1cc(NS(=O)(=O)c2ccc(Cl)cc2)c(OCC)cc1NC(=O)CC(C)C,?,-13.5,0.1%,1.5%,17.8µM*,22.4µM*
CC1CCN(C(=O)C2CCN(c3ncnc4c3nc3n4CCCCC3)CC2)CC1,-17.5%,8.1,-2.0%,5.5%,23.1µM*,?

# From PubChem
